Measured potencies and affinities stand elsewhere. The source made the active and inactive calls.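 How the source made its calls: active means fitted half-maximal dose no more than twice the top valid tested dose, for compounds that lower signal; inconclusive means fit invalid, or curve flat with activity between -70 and -30; inactive means potency past limit, curve flat within ±30, or signal increasing.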

Chain of NAD-dependent protein deacylase sirtuin-5, mitochondrial (Homo sapiens) (Q9NXA8 whole entry, looked up): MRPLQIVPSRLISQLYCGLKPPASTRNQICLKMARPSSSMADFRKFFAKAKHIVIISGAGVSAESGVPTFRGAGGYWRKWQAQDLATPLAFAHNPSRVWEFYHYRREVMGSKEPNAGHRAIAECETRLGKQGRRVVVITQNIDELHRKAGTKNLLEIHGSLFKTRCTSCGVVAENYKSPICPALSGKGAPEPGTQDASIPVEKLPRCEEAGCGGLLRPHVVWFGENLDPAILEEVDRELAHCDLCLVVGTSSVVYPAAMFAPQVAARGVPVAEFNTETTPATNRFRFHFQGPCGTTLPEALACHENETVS

This assay has as its target NAD-dependent protein deacylase sirtuin-5, mitochondrial (Homo sapiens) (UniProt Q9NXA8). The experiment in a line: SIRT5 deacylase inhibitors, dose response, biochemical, fluorescence imaging, cherry-pick, set 6 (AID 720597).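 Further: lower AMC signal can also come from blocking the trypsin step.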 The conditions noted are these: Purified SirT5, succinyl-peptide-AMC/trypsin fluorescence; series mostly up to 15 µM.
Turning to `CS(=O)(=O)N1[C@@H](CO)[C@@H](c2ccccc2)C12CN(C(=O)c1ccccc1F)C2`, the outcome was inactive.

With `CO[C@@H]1CC[C@@H]2CCOc3c(C#N)cccc3C(=O)N(C)C[C@@H](OC)[C@@H](C)C(=O)N(C)C[C@@H]1O2`, the compound was called inactive.

Take `COc1cccc(S(=O)(=O)N(C)C[C@@H]2Oc3cc(C4=CCCCC4)ccc3S(=O)(=O)N([C@H](C)CO)C[C@@H]2C)c1`: the result was inactive.

Turning to `C[C@@H]1CN([C@@H](C)CO)C(=O)c2cccc(NS(=O)(=O)c3cn(C)cn3)c2O[C@H]1CN(C)Cc1ccc(C(F)(F)F)cc1`, the compound was called inactive.

Consider `O=C(NCC[C@@H]1CC[C@@H](NS(=O)(=O)c2ccc(Cl)cc2)[C@H](CO)O1)c1ccccc1F`, for which the call was inactive.

In the case of `Cc1noc(C)c1NC(=O)Nc1cccc2c1O[C@@H](CN(C)Cc1ccc(Oc3ccccc3)cc1)[C@H](C)CN([C@H](C)CO)C2=O`, the compound was classed as inactive.

For the compound `C[C@H]1CN([C@@H](C)CO)S(=O)(=O)c2ccc(C#CC3CC3)cc2O[C@H]1CN(C)Cc1ccccc1F`, the result was inactive.

Turning to `COc1ccccc1NC(=O)N1CC(=O)N2[C@H](CO)[C@@H](c3ccc(C#CC4CC4)cc3)[C@H]2C1`, the outcome was inactive.

Take `COc1ccc(NC(=O)N(C)C[C@@H]2Oc3ccc(NS(=O)(=O)c4ccc(F)cc4)cc3C(=O)N([C@H](C)CO)C[C@@H]2C)cc1`: the outcome was inactive.

Turning to `C[C@H](CO)N1C[C@H](C)[C@@H](CN(C)Cc2ccc(C(F)(F)F)cc2)Oc2ccc(NS(=O)(=O)c3ccc(F)cc3)cc2CC1=O`, the outcome was inactive.

For the compound `COc1cc2c(cc1OC)CN(C(=O)[C@@H]1[C@H]3C(=O)O[C@H](c4ccccc4)[C@H](c4ccccc4)N3[C@H](c3ccc(OCCO)cc3)[C@@]13C(=O)Nc1ccc(C#CCNC(N)=O)cc13)CC2`, the compound was classed as inactive.

`C[C@@H]1CN([C@H](C)CO)C(=O)Cc2cc(NC(=O)Nc3ccc(F)cc3)ccc2O[C@@H]1CN(C)C`: the result was inactive.

As for `COc1ccccc1C(=O)Nc1ccc2c(c1)C(=O)N(C)[C@H]1CC[C@H](CC(=O)Nc3cccc(C(C)C)c3)O[C@@H]1CO2`, the call was inactive.

With `COCC(=O)NC[C@H]1N[C@H](CO)[C@H]1c1ccc(C2=CCCCC2)cc1`, the compound was classed as inactive.

Regarding `C[C@@H]1CCCCO[C@@H](CN(C)CC2CCCCC2)[C@@H](C)CN([C@@H](C)CO)C(=O)c2cc(NS(=O)(=O)c3ccc(F)cc3)ccc2O1`, the result was inactive.

For `C[C@H](CO)N1C[C@H](C)[C@@H](CN(C)Cc2ccc(Cl)c(Cl)c2)OCCCC[C@H](C)Oc2ccc(NS(=O)(=O)c3cccs3)cc2C1=O`, the call was inactive.

As to `CCCNC(=O)N1CC2(C1)[C@H](c1ccccc1)[C@H](CO)N2C(=O)C1CC1`, the compound was classed as inactive.

As to `C[C@H](CO)N1C[C@H](C)[C@H](CN(C)S(=O)(=O)c2ccccc2F)Oc2cc(C#Cc3cccc(F)c3)ccc2S1(=O)=O`, the result was inactive.

Turning to `COc1ccc(S(=O)(=O)Nc2ccc3c(c2)C(=O)N([C@H](C)CO)C[C@@H](C)[C@H](CN(C)S(=O)(=O)c2ccc(Cl)cc2)OCCCC[C@H](C)O3)cc1`, the outcome was inactive.

As to `Cc1cccc(-c2noc(CN(C(=O)c3ccc(Br)o3)C(C)C)n2)c1`, the call was inactive.

`C[C@H]1CN([C@@H](C)CO)C(=O)Cc2cc(NS(=O)(=O)c3ccc(Cl)cc3)ccc2O[C@@H]1CN(C)Cc1ccc(Oc2ccccc2)cc1`: the call was inactive.

On to `COc1cccc(S(=O)(=O)N(C)C[C@H]2Oc3cc(C4=CCCCC4)ccc3S(=O)(=O)N([C@H](C)CO)C[C@H]2C)c1`, for which the compound was classed as inactive.

On to `COc1ccc(S(=O)(=O)N(C)C[C@@H]2Oc3ncc(C#CCN(C)C)cc3C(=O)N([C@H](C)CO)C[C@@H]2C)cc1`, for which the compound was classed as inactive.

Take `C[C@@H]1CN([C@H](C)CO)C(=O)c2cc(NS(=O)(=O)c3ccc(Cl)cc3)ccc2O[C@@H](C)CCCCO[C@H]1CN(C)C(=O)Nc1ccc(C(F)(F)F)cc1`: the result was inactive.

For `C[C@H](CO)N1C[C@H](C)[C@H](CN(C)C(=O)Nc2ccc(F)cc2)Oc2ccc(NC(=O)Nc3ccc(F)cc3)cc2C1=O`, the compound was called inactive.

In the case of `C[C@H](CO)N1C[C@H](C)[C@H](CN(C)Cc2ccc(C(F)(F)F)cc2)Oc2c(NC(=O)c3nc4ccccc4s3)cccc2C1=O`, the compound was called inactive.

For the compound `CCN1[C@@H]2c3ccc(-c4cccc(F)c4)c(=O)n3C[C@@H]2[C@@H](CO)[C@@H]1C(=O)N[C@H](C)c1ccccc1`, the compound was called inactive.

As for `CCCC#Cc1ccc([C@H]2[C@H](CO)N3CCCCN(S(=O)(=O)Cc4ccccc4)C[C@@H]23)cc1`, the outcome was inactive.

`COCCNC(=O)c1cc2c(c(-c3cccc(-c4cccc(F)c4)c3)n1)[C@H](CCO)N([S@@](=O)C(C)(C)C)C2`: the call was inactive.

Consider `CCCC#Cc1ccc([C@H]2[C@@H](CO)N3CCCCN(S(=O)(=O)Cc4ccccc4)C[C@@H]23)cc1`, for which the result was inactive.

For `COc1ccc(S(=O)(=O)Nc2ccc3c(c2)C(=O)N([C@@H](C)CO)C[C@@H](C)[C@@H](CN(C)Cc2ccc(C(F)(F)F)cc2)OCCCC[C@@H](C)O3)cc1`, the compound was called inactive.

In the case of `CC(C)CC#Cc1ccc2c(c1)O[C@@H](CN(C)C(=O)C1CCCCC1)[C@H](C)CN([C@H](C)CO)S2(=O)=O`, the compound was classed as inactive.

Consider `CCCC#Cc1ccc(CC[C@H]2O[C@H]3CC[C@@H](CO)O[C@H]3C[C@H]2NS(=O)(=O)c2ccccc2)cc1`, for which the outcome was inactive.

Turning to `COc1cccc(-c2cn(CC[C@@H]3CC[C@H](NC(=O)CC4CC4)[C@@H](CO)O3)nn2)c1`, the compound was classed as inactive.

Consider `CO[C@H]1CN(C)C(=O)c2cc(NC(=O)CC(F)(F)F)ccc2OC[C@@H](C)N(C(=O)C2CCCCC2)C[C@@H]1C`, for which the outcome was inactive.

On to `COc1ccc(S(=O)(=O)Nc2ccc3c(c2)C(=O)N([C@H](C)CO)C[C@H](C)[C@H](CN(C)Cc2ccc(C(F)(F)F)cc2)OCCCC[C@H](C)O3)cc1`, for which the outcome was inactive.

On to `CC(C)OC(=O)N(C)C[C@@H]1OCc2cn(nn2)CCCC(=O)N([C@H](C)CO)C[C@H]1C`, for which the call was inactive.

Take `O=S(=O)(c1ccccc1)N1CCCCN2[C@H](C1)[C@H](c1ccc(C#CC3CCCC3)cc1)[C@@H]2CO`: the outcome was inactive.

For the compound `C[C@@H]1CCCCO[C@@H](CN(C)C(=O)C2CCCCC2)[C@H](C)CN([C@@H](C)CO)C(=O)c2cc(NC(=O)Nc3ccc(F)cc3)ccc2O1`, the compound was classed as inactive.

Regarding `O=C(Nc1ccc2c(c1)OCO2)N[C@H]1CC[C@H](CCNC(=O)C2CC2)O[C@@H]1CO`, the outcome was inactive.

Values taken from PubChem BioAssay AID720597 (Broad Institute, 2013).
